Cycloheximide cs – counter-screen hit for Shiga toxin inhibitors, cycloheximide | cell reporter, cycloheximide protein synthesis inhibition counterscreen | 300,000 tested, 12% active | max response, %; in the data active means max response mostly above about 13%, no sharp cut-off; inactive means mostly below about 14%; further: read at 38.3 µM for the half of the compounds with a filed dose; 0% is about no effect
HCMV inh – human cytomegalovirus inhibition; HFF cells, HCMV-luciferase reporter, 72 h; active compounds read low; activity change, negative = inhibition, % at 57.5 µM; 410,000 tested, 4.5% active; in the data active means activity change below about -60%; inconclusive means no clear call, values can overlap the other calls; inactive means above about -39%; further: on the % scale 0 is the no-effect control and ±100 the full control effect
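Two-dose cell screen: HFF monolayers treated with compounds and infected with luciferase-expressing HCMV at 1 PFU/cell, 72 h at 37C, then lysed for luciferase measurement.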
Pf growth 48h – inhibits P. falciparum growth in the first generation, 48 h; P. falciparum luciferase growth in erythrocytes, 48 h; Potency, µM (highest dose often 28.7 µM), inactives show at the highest dose activity change, negative = inhibition, actives largely listed as inhibitors; 310,000 tested, 5.9% active; further: potency means the concentration at half of the fitted maximal effect; on the % scale 0 is the no-effect control and ±100 the full control effect
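Luciferase-expressing parasites in RBCs, 2% Hct / 0.1% parasitemia final; RPMI 1640 + 0.5% Albumax; 37 C, 5% CO2, one generation; luminescence read-out, lower signal = inhibition.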
Shiga inhibitor – blocks Shiga toxin action in Vero cells | Vero cells, Shiga toxin protein synthesis inhibition reporter | AID 2315 | inhibition, % at 38.7 µM | 290,000 tested, 9.2% active; in the data active means inhibition mostly above about 28%, no sharp cut-off; inactive means mostly below about 43%; further: 0% is about no effect
Pf growth 96h – P. falciparum growth inhibition at 96 hour, primary screen for plastid delayed-death inhibitors; P. falciparum luciferase reporter growth, 96 h; Potency, µM (series often up to 28.7 µM), for the others: at the top dose activity change, negative = inhibition, usual class: inhibitors; 320,000 tested, 6.9% active; further: potency means the concentration at half of the fitted maximal effect; on the % scale 0 is the no-effect control and ±100 the full control effect
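Infected RBCs, 2% Hct / 0.05% parasitemia final; luciferase-reporter P. falciparum; cpd 96 h, 37 C, 5% CO2; luciferase detection reagent; luminescence.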
An asterisk follows results filed as active. Most compounds without a hit are left out; they make up all but 20% or so of the library. Unless noted, the call rests on the fitted dose curve; in most records, active means well fitted inhibition curve with a large enough effect; inconclusive means small, poorly fitted or top-dose-only effect, or another doubt; inactive means no such curve, though single readings can be large or run the other way.

How did Cc1ccc(C)c(CSc2nnc(-c3ccccn3)n2N)c1 do in these assays?
Cycloheximide cs: 0; HCMV inh: -27; Pf growth 48h: -18%; Shiga inhibitor: 11; Pf growth 96h: -31%

What do the screens show for `CCc1nnc(NC(=O)c2ccc(S(=O)(=O)N3CCCC(C)C3)cc2)o1` (stereo not given)?
Cycloheximide cs: -2; HCMV inh: -18; Pf growth 48h: inconclusive; Shiga inhibitor: -7; Pf growth 96h: inconclusive

What do the screens show for `CCOc1cc(C(=O)NC)cc(Br)c1OC`?
Cycloheximide cs: -3; HCMV inh: 9; Pf growth 48h: 11%; Shiga inhibitor: -7; Pf growth 96h: -25%

Results for CC(C)c1ccc(NC(=O)CSc2nc3ccccc3nc2Cc2ccccc2)cc1 ?
HCMV inh: -12

Results for Cc1ccccc1-c1noc(-c2ccccc2C(=O)NCc2ccco2)n1 ?
Cycloheximide cs: 18*; HCMV inh: -36; Pf growth 48h: -12%; Shiga inhibitor: 60*; Pf growth 96h: -17%

What do the screens show for `N#CC(C#N)=Cc1ccc(N2CCCC2)cc1`?
Cycloheximide cs: 28*; HCMV inh: 48; Pf growth 48h: 8%; Shiga inhibitor: 44; Pf growth 96h: -2%

Results for Cc1nnc(SCC(=O)NNC(=O)C(C)C)[nH]c1=O ?
Cycloheximide cs: 3; HCMV inh: -26; Pf growth 48h: 18%; Shiga inhibitor: -2; Pf growth 96h: 12µM*

What do the screens show for `CCOCCCn1c(=N)c(S(=O)(=O)c2ccc(C)cc2)cc2c(=O)n3cc(C)ccc3nc21`?
Cycloheximide cs: -1; HCMV inh: 64; Pf growth 48h: 0%; Shiga inhibitor: 19; Pf growth 96h: inconclusive

What do the screens show for `CCOC(=O)c1ccc(NC(=O)CN(c2ccc(C)cc2)S(=O)(=O)c2c(C)n[nH]c2C)cc1`?
Cycloheximide cs: -3; HCMV inh: -20; Pf growth 48h: 13µM*; Shiga inhibitor: 9; Pf growth 96h: 8%

How did O=C(Nc1nc(-c2ccccc2)ns1)c1ccncc1 do in these assays?
Cycloheximide cs: 2; HCMV inh: 32; Pf growth 48h: 43%; Shiga inhibitor: 18; Pf growth 96h: 69%

Results for CSc1nnc2c(n1)c(C)nn2-c1cccc(C)c1 ?
Cycloheximide cs: 20*; HCMV inh: 42; Pf growth 48h: 84%; Shiga inhibitor: 36*; Pf growth 96h: 56%

How did CCc1ccc(C(=O)c2cn(CC(=O)Nc3cccc(OC)c3)c3ccc(OC)cc3c2=O)cc1 do in these assays?
HCMV inh: -13; Pf growth 48h: 12µM*; Pf growth 96h: 2.9µM*

What do the screens show for `C/C=C(\C)C(=O)Nc1cccc(C2=NOC3(C2)C[C@@H](C(N)=O)N(C(=O)/C(C)=C/C)C3)c1` (stereo not given in full)?
Cycloheximide cs: -4; HCMV inh: -68*; Pf growth 48h: 45%; Shiga inhibitor: 4; Pf growth 96h: -2%

Results for O=C(CNC(=O)c1ccccc1F)Nc1ccc2c(c1)CCC2 ?
HCMV inh: 27; Pf growth 48h: 134%; Pf growth 96h: 136%

How did COc1ccc(OCCSc2nc(N)cc(=O)[nH]2)cc1 do in these assays?
Cycloheximide cs: 0; HCMV inh: -2; Pf growth 48h: 32%; Shiga inhibitor: 2; Pf growth 96h: 17%

What do the screens show for `CC(=O)c1ccc(N2CCN(S(=O)(=O)c3cc(-c4noc(C)n4)ccc3C)CC2)cc1`?
HCMV inh: 5

How did COc1nc(C)c2cc(C)oc2n1 do in these assays?
Cycloheximide cs: -4; HCMV inh: -28; Pf growth 48h: 3%; Shiga inhibitor: -5; Pf growth 96h: -15%

What do the screens show for `Cc1ccc(NC(=O)CSCC(=O)NC2=NCCS2)cc1`?
HCMV inh: -4; Pf growth 48h: -7%; Pf growth 96h: 3%

Results for CCN(CC)S(=O)(=O)c1ccc(C(=O)Nc2ccc(C(F)(F)F)n(C)c2=O)cc1 ?
Cycloheximide cs: -6; HCMV inh: -24; Pf growth 48h: -8%; Shiga inhibitor: 51; Pf growth 96h: -9%

What do the screens show for `O=C(Nc1ccccc1N1CCCCC1)c1cccc(Cl)c1`?
Cycloheximide cs: -3; HCMV inh: -22; Pf growth 48h: -17%; Shiga inhibitor: 2; Pf growth 96h: 8%
